Screening results: PubChem BioAssay, National Center for Advancing Translational Sciences (NCATS)
An excerpt weighted towards active compounds, which were near 21% of everything screened.
Pf growth 48h – Primary qHTS for delayed death inhibitors of the malarial parasite plastid, 48 hour incubation. P. falciparum luciferase growth in erythrocytes, 48 h. 5.9% of 310,000 active. Potency, µM (highest dose often 28.7 µM), usual class: inhibitors. AID 504832, 2011
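In quantitative HTS format, infected erythrocytes bearing luciferase-reporter parasites were treated for a single generation at 37 C. Luminescence after adding detection reagent served as the growth measure.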
NS1 inh – qHTS Assay for Inhibitors of Influenza NS1 Protein Function. Potency, µM (titrated, usually from 46.1 µM). 0.4% of 270,000 active. AID 2326, 2010; calls by dose curve; further: actives are rising curves; nearly all actives have a fitted effect of over 50% in size
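Growth recovery, yeast-based: influenza A NS1 expressed in S. cerevisiae causes slow growth, and suppressors are detected by OD600. The parent strain without NS1 is used as positive control.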
CHX counter-1 – Cycloheximide Counterscreen for Small Molecule Inhibitors of Shiga Toxin; cell reporter, cycloheximide protein synthesis inhibition counterscreen; max response, %; 12% of 300,000 active; AID 2314, 2010; in the data active means max response mostly above about 13%, no sharp cut-off; inactive means mostly below about 14%; further: read at 38.3 µM for the half of the compounds with a filed dose
Pf growth 96h – Primary qHTS for delayed death inhibitors of the malarial parasite plastid, 96 hour incubation. Potency, µM (titrated, usually from 28.7 µM), actives largely listed as inhibitors. 6.9% of 320,000 active. P. falciparum luciferase reporter growth, 96 h. AID 504834, 2011
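Readout is luminescence from an integrated firefly luciferase in P. falciparum. Red cells, 2% hematocrit and 0.05% parasitemia final, were cultured with compound through two parasite generations (96 hours) at 37 C, 5% CO2.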
Shiga inhibitor – A qHTS for Small Molecule Inhibitors of Shiga Toxin; Vero cells, Shiga toxin protein synthesis inhibition reporter; inhibition, % at 38.7 µM; 9.2% of 290,000 active; in the data active means inhibition mostly above about 28%, no sharp cut-off; inactive means mostly below about 43%
CHX counter-2 – Cycloheximide Counterscreen for Small Molecule Inhibitors of Shiga Toxin (Confirmatory) | shares compounds with Shiga inhibitor | Cycloheximide counterscreen, protein synthesis reporter, Shiga toxin assay | Potency, µM (highest dose often 38.3 µM), hits mostly activators | 3% of 510 active; calls by dose curve
Of the large screens only hits and unclear results are named; the others gave an inactive call (follow-up assays come after a bar, where shown). Unless noted, the call rests on the fitted dose curve; in most records, active means well fitted inhibition curve with a large enough effect; inconclusive means small, poorly fitted or top-dose-only effect, or another doubt; inactive means no such curve, though single readings can be large or run the other way.

CCn1c(SCC(=O)Nc2ccc(-c3nc4ccc(C)cc4s3)cc2)nnc1-c1ccccc1	CHX counter-1 34, Pf growth 96h 13µM, Shiga inhibitor 59
COc1ccc(Cc2n[nH]c(=S)n2N)cc1OC	Pf growth 96h inconclusive
Cc1nc(SC2C=CS(=O)(=O)C2)n[nH]1 (configuration not stated)	none (no result: Pf growth 48h)
CCCC(=O)C1C(=O)CC(CC(C)SCC)CC1=O (configuration not stated)	none (no result: Pf growth 48h)
O=C(CCNS(=O)(=O)c1ccc(Br)cc1)N1CCN(c2ccccc2O)CC1	Pf growth 48h 10.4µM, Pf growth 96h inconclusive (no result: NS1 inh, CHX counter-1, Shiga inhibitor)
NC(=O)COC(=O)CSc1ccc2ccccc2c1	none (no result: NS1 inh)
COc1ccccc1-c1cc(C(=O)N/N=C/c2cccs2)c2ccccc2n1	Pf growth 96h 4.1µM (no result: Pf growth 48h)
O=C(Cc1cccs1)Nc1ccc(F)cc1F	none
CO[C@H]1C[C@@H]2CC[C@@H](C)[C@@](O)(O2)C(=O)C(=O)N2CCCC[C@H]2C(=O)O[C@H]([C@H](C)C[C@@H]2CC[C@@H](O)[C@H](OC)C2)CC(=O)[C@H](C)/C=C(\C)[C@@H](O)[C@@H](OC)C(=O)[C@H](C)C[C@H](C)/C=C/C=C/C=C/1C	Pf growth 48h 1.5µM, Pf growth 96h 1.5µM (no result: NS1 inh, CHX counter-1, Shiga inhibitor)
CC1CCN(C(=O)COC(=O)c2ccc3c(c2)OCO3)CC1	CHX counter-1 34, Shiga inhibitor 82 (no result: NS1 inh)
C=C1CCC(O)C/C1=C/C=C1\CCC[C@]2(C)[C@@H]([C@H](C)CCCC(C)C)CC[C@@H]12 (some centres not stated)	Shiga inhibitor 65 (no result: Pf growth 48h, NS1 inh, Pf growth 96h) | CHX counter-2 inactive
O=c1ccc2c(-c3ccccc3)c3ccc(O)cc3oc-2c1	none (no result: Pf growth 48h)
Cc1ccc(N2CC(C(=O)Nc3cccc(F)c3)CC2=O)cc1 (configuration not stated)	Pf growth 96h 2.3µM
CCOC(=O)c1ccc(NC(=O)c2ccc(CN3CCOCC3)cc2)cc1	Pf growth 48h inconclusive
O=C(NC(NC(=S)Nc1ccc(F)c([N+](=O)[O-])c1)C(Cl)(Cl)Cl)C(c1ccccc1)c1ccccc1 (configuration not stated)	none (no result: Pf growth 48h, NS1 inh, Pf growth 96h)
CC(C)CCN1CCN(CC#Cc2ccccc2)CC1CCO (configuration not stated)	Pf growth 48h inconclusive
COCC(C)NC(=O)C(C)N1c2cccc3cccc(c23)S1(=O)=O (configuration not stated)	none
CCOC(=O)N1CCN(C(=S)Nc2ccc(C)cc2)CC1	none
Cc1ccc(Cn2c(/C=C/c3ccco3)nc3ccccc32)cc1	CHX counter-1 103.4, Pf growth 96h inconclusive, Shiga inhibitor 160.5
CC1=C(C(=O)Nc2cc(C(=O)N3CCN(c4cccc(C)c4C)CC3)ccc2C)SCCO1	Pf growth 96h 10.4µM
CCn1cnc2c1c(=O)n(Cc1cccc([N+](=O)[O-])c1)c(=O)n2Cc1ccccc1	Pf growth 48h 8.3µM, Pf growth 96h inconclusive
COc1cc(OC)c2c(-c3cccc(-c4cccc(C)c4)c3)cc(=O)oc2c1	none (no result: Pf growth 48h, NS1 inh, Pf growth 96h)
CCC(CC)C(=O)Nc1nc(-c2ccc3c(c2)CCN3C(=O)C2CC2)c(C)s1	Pf growth 96h inconclusive (no result: Pf growth 48h)
COc1cc(OC)cc(C(=O)NCc2cccnc2)c1	none (no result: Pf growth 96h)
Brc1ccc2ncnc(NCc3ccco3)c2c1	none (no result: Pf growth 96h)
Cc1cc(NC(=O)c2coc(=O)c(Br)c2)ccc1C(C)C	Pf growth 48h inconclusive, CHX counter-1 95, Pf growth 96h inconclusive, Shiga inhibitor 108
Cc1ccc(CNC(=O)c2ccc(N3CCC4(CC3)CC(c3cccc(Br)c3)=NO4)c(NC(=O)c3ccco3)c2)cc1	Pf growth 48h 1.65µM, Pf growth 96h 3.7µM (no result: NS1 inh, CHX counter-1, Shiga inhibitor)
O=C(Nc1ccc(Cl)cc1)c1ccncc1	Shiga inhibitor 52 | CHX counter-2 inconclusive
COc1cc2c(c(OC)c1OC)-c1c(cc(OC)c(OC)c1OC)CC(C)C(C)C2 (configuration not stated)	Shiga inhibitor 32 (no result: Pf growth 48h, NS1 inh, Pf growth 96h) | CHX counter-2 inactive
Cn1c(CN2CCCCC2)nc2cc(NC(=O)c3ccc(Cl)cc3)ccc21	Pf growth 48h inconclusive, Shiga inhibitor 27 | CHX counter-2 inactive
CC(C)C(=O)NNC(=O)c1ccccn1	Pf growth 48h inconclusive, Pf growth 96h 13µM
COc1ccc(S(=O)(=O)N(C)C)cc1NS(=O)(=O)c1ccc(F)c(F)c1F	Pf growth 96h inconclusive
N#C/C(=N/Nc1ccc(OC(F)(F)F)cc1)C(N)=S	Pf growth 48h 6.6µM, CHX counter-1 57, Pf growth 96h 1.7µM, Shiga inhibitor 75
Cc1cc(C)c(NC(=O)C2CSCCS2)c(C)c1 (configuration not stated)	CHX counter-1 20, Shiga inhibitor 57
CCOC(=O)N1CCN(C(=O)c2cn(CC)c3ccc(S(=O)(=O)N4CCCCC4)cc3c2=O)CC1	none (no result: NS1 inh)
Cc1occc1C(=O)Nc1cnn(CCCC(=O)O)c1	none
Cn1cc([N+](=O)[O-])c(C(=O)N/N=C/c2cc3c(cc2Br)OCO3)n1	none
CCOC(=O)CC1COCCN1C(=O)c1ccc2oc(Cc3ccccc3)nc2c1 (configuration not stated)	CHX counter-1 48, Shiga inhibitor 62
CN(C(=O)CSc1nc2ccc([N+](=O)[O-])cc2s1)C1CCS(=O)(=O)C1 (configuration not stated)	Pf growth 48h inconclusive, Pf growth 96h 9.3µM
O=C(N/N=C/c1ccccn1)c1cc(Br)ccc1O	Pf growth 48h inconclusive, CHX counter-1 32, Shiga inhibitor 48
c1ccc(Oc2cccc(CN3CCOCC3)c2)cc1	CHX counter-1 27.9 (no result: Pf growth 96h)
COc1ccccc1-n1c(SC(C)C(=O)NCC2CCCO2)nc2cc(Cl)ccc2c1=O (configuration not stated)	Pf growth 48h 13µM, Pf growth 96h inconclusive (no result: NS1 inh, CHX counter-1, Shiga inhibitor)
CCOC(=O)CN1C(=O)CSc2ccccc21	Pf growth 48h inconclusive
CN1CCN(C(=O)C23CC4CC(C)(CC(C)(C4)C2)C3)CC1	Pf growth 96h inconclusive
N#C/C(=C\c1cccc([N+](=O)[O-])c1)c1ccccn1	CHX counter-1 28, Shiga inhibitor 55
N[C@@H](Cc1c[nH]c2ccccc12)C(=O)O	Pf growth 96h inconclusive
CCn1c(Cc2ccccc2)nnc1SCc1cccc(C(=O)O)c1	none
CCn1c(NCc2cc(Cl)ccc2O)nc2ccccc21	Pf growth 48h 7.4µM, NS1 inh inconclusive, Pf growth 96h 5.2µM
CCOC(=O)c1ccc(S(=O)(=O)N2CCN(CC(O)COc3cccc(C(C)=O)c3)CC2)cc1 (configuration not stated)	none
Cc1ccc(C)c(NC(=O)CN(C)C(=O)c2ccncc2)c1	none
CN(C(=O)c1ccc(NC(=O)Cc2cccc(NC(=O)C3CCCN(C(=O)C4CCC4)C3)c2)cc1)C1CCCC1 (configuration not stated)	Pf growth 48h 11.7µM, Pf growth 96h inconclusive (no result: NS1 inh, CHX counter-1, Shiga inhibitor)
Cc1ccc(NC(=O)CSc2nn(-c3ccccc3)c(=S)s2)cc1S(=O)(=O)N(C)C	Pf growth 48h inconclusive, Pf growth 96h 3.29µM
